High-throughput results as filed in PubChem.
Hits are enriched below; roughly 1.1% of the tested compounds scored in any of these assays.
Giardia FBPA inh-1 = Giardia lamblia aldolase inhibition. Potency, µM (titrated, usually from 59.6 µM), for inactives: at the highest dose activity, negative = inhibition, usual class: inhibitors. hit rate 0.71% among 290,000. AID 2451. purified Giardia FBPA. A8B2U2; also: % is scaled to controls: 0 for no effect and ±100 for the full control effect; nearly all actives have a fitted effect of over 55% in size
Target sequence (A8B2U2 whole entry, looked up): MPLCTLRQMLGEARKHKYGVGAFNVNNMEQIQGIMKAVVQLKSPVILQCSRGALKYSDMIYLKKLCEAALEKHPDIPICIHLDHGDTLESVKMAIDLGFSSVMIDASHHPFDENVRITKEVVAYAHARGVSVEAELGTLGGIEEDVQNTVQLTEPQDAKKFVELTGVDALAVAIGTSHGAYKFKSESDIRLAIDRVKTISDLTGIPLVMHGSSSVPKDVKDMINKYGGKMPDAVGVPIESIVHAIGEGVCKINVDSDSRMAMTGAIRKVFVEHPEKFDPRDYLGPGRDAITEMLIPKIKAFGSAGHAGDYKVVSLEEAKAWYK
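40 nM FBPA preincubated 10 min at RT with compound (up to 57.5 uM final), then substrate plus GAPDH/TPI/NAD/arsenate coupling and diaphorase/resazurin added. Fluorescence read after 20 min at RT, 525/598 nm.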
SARS PLP yeast = SARS-CoV PLP inhibition in yeast; Potency, µM (titrated, usually from 32.9 µM), for inactives: top-dose activity, positive = growth rescue, hits mostly activators; hit rate 0.19% among 330,000; S. cerevisiae expressing SARS-CoV PLpro, growth rescue; AID 485353; calls by dose curve; also: 0% is about no effect; nearly all actives have a fitted effect of over 55% in size
LmPK inh = blocks Leishmania mexicana pyruvate kinase activity | Q27686 | purified LmPK, Kinase-Glo ATP luminescence, 1 h | Potency, µM (doses to about 57.5 µM), for the others: top-dose activity change, negative = inhibition, most hits filed as inhibitors | hit rate 0.37% among 290,000 | AID 1721; also: % is scaled to controls: 0 for no effect and ±100 for the full control effect
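Screened at intermediate enzyme activity to detect both inhibitors and activators: LmPK at 0.1 nM, with a 0.5 nM enzyme column as activation reference. PEP 0.5 mM, ADP 0.1 mM; ATP detected by luminescence after 1 h.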
RE007 growth inh = less growth of the S. pombe RE007 Vpr strain; S. pombe RE007 Vpr strain, BacTiter-Glo ATP luminescence, 24 h; Potency, µM (highest dose often 92.2 µM), for inactives: at the highest dose activity change, negative = less growth, usual class: inhibitors; hit rate 0.21% among 360,000; active = well fitted falling curve with a large enough effect; inconclusive = small, poorly fitted or top-dose-only effect; inactive = no such curve, though single readings can be large or run the other way; also: % is scaled to controls: 0 for no effect and ±100 for the full control effect; nearly all actives have a fitted effect of over 50% in size
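Fission yeast strain RE007, carrying one chromosomally integrated HIV-1 vpr copy, was seeded at OD 0.01 in PMG+AL medium with 23 nL pinned compound. After 24 h at 30 °C and 99% humidity, viability was read by BacTiter-Glo luminescence.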
Tb PYK inh = T. brucei pyruvate kinase inhibition; hit rate 0.12% among 410,000; TbPYK enzyme, Kinase-Glo Plus ATP luminescence, 45 min; Potency, µM (series often up to 76.8 µM), for the others: top-dose activity, negative = inhibition, actives largely listed as inhibitors; also: % is scaled to controls: 0 for no effect and ±100 for the full control effect; nearly all actives have a fitted effect of over 50% in size
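Readout: single end-point luminescence (Kinase-Glo Plus, 10 min). Reaction conditions were TbPYK/substrate plus 130 uM ADP, 45 min at RT, pH 7.2 TEA buffer. No-enzyme wells served as controls, and data were normalized before concentration-response fitting.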
Giardia growth = Giardia lamblia growth inhibition | shares compounds with Giardia FBPA inh-1 | Potency, µM (titrated, usually from 57.5 µM), for the others: at the highest dose activity change, negative = inhibition, hits mostly inhibitors | AID 2785 | hit rate 5% among 1,500 | Giardia lamblia trophozoite growth inhibition;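 also: trophozoites exposed to compound for 48 h at 37 °C; % is scaled to controls: 0 for no effect and ±100 for the full control effect; nearly all actives have a fitted effect of over 70% in size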
Mammal cell tox = counter-screen for Giardia aldolase inhibitors: mammalian cell toxicity; AID 2786; Potency, µM (titrated, usually from 57.5 µM), for the others: top-dose viability change, negative = toxicity, most hits filed as inhibitors; mammalian cell viability counter-screen, qHTS; hit rate 4% among 1,500; shares compounds with Giardia FBPA inh-1;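 also: Chinese hamster ovary cells used as mammalian cytotoxicity surrogate; viability measured as cellular ATP by luminescence; compound exposure lasted 48 h before reading; % is scaled to controls: 0 for no effect and ±100 for the full control effect; nearly all actives have a fitted effect of over 60% in size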
Giardia FBPA inh-2 = confirmation of Giardia fructose-bisphosphate aldolase inhibitors; shares compounds with Giardia FBPA inh-1; purified Giardia aldolase enzyme activity, qHTS; Potency, µM (doses to about 57.5 µM), inactives show at the highest dose activity change, negative = inhibition, actives largely listed as inhibitors; hit rate 5% among 1,500; AID 2787; also: % is scaled to controls: 0 for no effect and ±100 for the full control effect; nearly all actives have a fitted effect of over 45% in size
Rabbit FBPA inh = blocks rabbit muscle aldolase in Giardia aldolase selectivity test; hit rate 4% among 1,500; shares compounds with Giardia FBPA inh-1; Rabbit muscle FBPA enzyme inhibition, selectivity counter-screen; Potency, µM (highest dose often 57.5 µM), for the others: at the highest dose activity, negative = inhibition, most hits filed as inhibitors; also: % is scaled to controls: 0 for no effect and ±100 for the full control effect; nearly all actives have a fitted effect of over 60% in size
Target sequence (P00883 whole entry, looked up): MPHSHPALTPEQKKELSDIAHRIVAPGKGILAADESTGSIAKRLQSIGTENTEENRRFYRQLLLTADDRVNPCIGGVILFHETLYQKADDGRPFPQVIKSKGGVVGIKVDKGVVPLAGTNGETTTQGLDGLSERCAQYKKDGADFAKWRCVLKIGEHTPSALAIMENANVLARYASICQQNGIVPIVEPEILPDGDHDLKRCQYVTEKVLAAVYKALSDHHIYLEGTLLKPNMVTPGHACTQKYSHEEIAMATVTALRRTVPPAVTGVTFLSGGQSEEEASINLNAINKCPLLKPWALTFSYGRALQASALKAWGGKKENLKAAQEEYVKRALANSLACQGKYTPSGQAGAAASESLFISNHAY
GAPDH coupling = counter-screen for Giardia aldolase inhibitors: GAPDH coupling enzyme. shares compounds with Giardia FBPA inh-1. GAPDH coupling enzyme counterscreen, biochemical, qHTS. Potency, µM (highest dose often 57.5 µM), for inactives: at the highest dose activity change, negative = inhibition, most hits filed as inhibitors. hit rate 6% among 1,500. AID 2795; also: % is scaled to controls: 0 for no effect and ±100 for the full control effect; nearly all actives have a fitted effect of over 55% in size
* = called active by the depositor; [ ] = another dose, or the depositor's remark. Unless noted, calls follow the shape of the dose curve; as a rule, active = well fitted curve in the direction sought with a large enough effect; inconclusive = small, poorly fitted or top-dose-only effect, or another doubt; inactive = no such curve, though single readings can be large; an effect the other way counts as inactive or inconclusive. Potency is read from the fitted curve at half-maximal effect.

How did CC(C)N(CC#CCC(O)(c1ccccc1)c1ccccc1)CCO do in these assays?
Giardia FBPA inh-1: 15.8µM*; SARS PLP yeast: -0.4%; LmPK inh: -3.5%; RE007 growth inh: -24.4%; Tb PYK inh: 2.4%; Giardia growth: -8.0%; Mammal cell tox: 8.9%; Giardia FBPA inh-2: 3.4%; Rabbit FBPA inh: 19.2%; GAPDH coupling: 2.8%

What do the screens show for `CSc1ccc(-c2sc(Nc3cccc4ccccc34)n[n+]2-c2ccccc2)cc1`?
Giardia FBPA inh-1: 25.1µM*; SARS PLP yeast: -3.6%; LmPK inh: -1.5%; RE007 growth inh: -9.4%; Tb PYK inh: -21.3%; Giardia growth: 13.6%; Mammal cell tox: -20.8%; Giardia FBPA inh-2: -19.6%; Rabbit FBPA inh: -20.0%; GAPDH coupling: -24.1%

What do the screens show for `CCOc1ccc2[nH]c(C)c(CN3CCN(CC)CC3)c(=O)c2c1`?
Giardia FBPA inh-1: 7.5%; SARS PLP yeast: 7.6%; LmPK inh: -1.1%; RE007 growth inh: -18.9%; Tb PYK inh: 2.5%

What do the screens show for `CCOCCCn1c(=O)c2ccccc2n2c(=S)[nH]nc12`?
Giardia FBPA inh-1: 12.6µM*; SARS PLP yeast: 2.3%; LmPK inh: 2.2%; RE007 growth inh: 1.2%; Tb PYK inh: -30.0%; Giardia growth: 28.3%; Mammal cell tox: 4.7%; Giardia FBPA inh-2: 8.5%; Rabbit FBPA inh: 18.4%; GAPDH coupling: 10.1%

What do the screens show for `O=C1/C(=C\c2ccc(O)cc2)SC(=S)N1c1cccnc1`?
Giardia FBPA inh-1: -5.1%; SARS PLP yeast: 0.2%; LmPK inh: 5.8%; RE007 growth inh: 10.9%; Tb PYK inh: -0.6%

Results for CCN(C(=O)c1cc(S(=O)(=O)N2CCOCC2)cn1C)c1cccc(C)c1 ?
Giardia FBPA inh-1: 12.6µM*; SARS PLP yeast: -0.3%; LmPK inh: -10.2%; RE007 growth inh: 4.5%; Tb PYK inh: -0.7%; Giardia growth: 28.0%; Mammal cell tox: -4.6%; Giardia FBPA inh-2: 9.9%; Rabbit FBPA inh: -0.3%; GAPDH coupling: 2.4%

How did CCOc1ccccc1C(=O)NCc1nc2cccnc2n1Cc1ccc(C)cc1 do in these assays?
Tb PYK inh: 2.5%

What do the screens show for `CCN(Cc1nc2ccccc2c(=O)[nH]1)Cc1nc2cc(OC)c(OC)cc2c(=O)[nH]1`?
Giardia FBPA inh-1: 5.61µM*; SARS PLP yeast: 7.5%; LmPK inh: 6.5%; RE007 growth inh: 4.7%; Tb PYK inh: 11.4%; Giardia growth: -5.6%[38.3 µM]; Mammal cell tox: -15.5%; Giardia FBPA inh-2: inconclusive; Rabbit FBPA inh: -20.9%; GAPDH coupling: -23.4%

How did Fc1ccccc1CN1CCN(c2ncccn2)CC1 do in these assays?
Giardia FBPA inh-1: 25.1µM*; SARS PLP yeast: 3.3%; LmPK inh: -1.2%; RE007 growth inh: -0.8%; Tb PYK inh: -6.1%; Giardia growth: 25.1%; Mammal cell tox: 13.3%; Giardia FBPA inh-2: 4.6%; Rabbit FBPA inh: 0.1%; GAPDH coupling: -18.2%

Results for COC(=O)C1=C(C)NC(=O)/C1=C\c1cc(C)n(-c2ccccc2F)c1C ?
Giardia FBPA inh-1: inconclusive; SARS PLP yeast: -1.2%; LmPK inh: 0.2%; RE007 growth inh: 2.0%; Tb PYK inh: -15.3%

What do the screens show for `CCOc1ccc(NC(=O)c2ccc(F)c(S(=O)(=O)N(Cc3ccc(C(=O)OC)cc3)Cc3ccc(OC)c(OC)c3)c2)cc1`?
Tb PYK inh: 0.0%

How did CCOC(=O)Cc1csc(NC(=O)c2c(C)noc2C)n1 do in these assays?
RE007 growth inh: 11.0%; Tb PYK inh: -1.1%

What do the screens show for `Cc1nnc(C(C)C)n1C1CC2CCC(C1)N2CC[C@H](NC(=O)C1CCC(F)(F)CC1)c1ccccc1` (stereo partly specified)?
Tb PYK inh: 11.0%

How did N#CC1=C2SCN(c3ccccc3)CN2C(=O)CC1c1ccccc1Cl (stereo unspecified) do in these assays?
Giardia FBPA inh-1: inconclusive; SARS PLP yeast: 3.5%; LmPK inh: 2.4%; RE007 growth inh: -10.8%; Tb PYK inh: inconclusive

What do the screens show for `Cc1occc1C(=O)N/N=C/C=C/c1ccc(N(C)C)cc1`?
Giardia FBPA inh-1: -11.4%; SARS PLP yeast: -4.8%; LmPK inh: -4.2%; RE007 growth inh: -0.2%; Tb PYK inh: 1.7%

What do the screens show for `CCN(CC)c1ccc(N)cc1S(=O)(=O)Nc1ccccc1OC`?
Giardia FBPA inh-1: 15.8µM*; SARS PLP yeast: 3.8%; LmPK inh: -13.6%; RE007 growth inh: 0.3%; Tb PYK inh: inconclusive; Giardia growth: 12.7%[10.4 µM]; Mammal cell tox: -0.4%; Giardia FBPA inh-2: 1.3%; Rabbit FBPA inh: 3.6%; GAPDH coupling: 16.4%

Results for O=[N+]([O-])c1ccccc1/C=C/CN1CCSCC1 ?
Giardia FBPA inh-1: 15.8µM*; SARS PLP yeast: 3.3%; LmPK inh: -0.7%; RE007 growth inh: 3.1%; Tb PYK inh: 17.3%; Giardia growth: inconclusive; Mammal cell tox: 19.1%; Giardia FBPA inh-2: -0.6%; Rabbit FBPA inh: 13.5%; GAPDH coupling: -4.5%

How did CC(C)OC(=O)Nc1ccc2c(c1)N(C(=O)N1CCN(C)CC1)c1ccccc1CC2 do in these assays?
Giardia FBPA inh-1: 15.8µM*; SARS PLP yeast: -3.0%; LmPK inh: inconclusive; RE007 growth inh: -25.4%; Tb PYK inh: -0.8%; Giardia growth: 8.91µM*; Mammal cell tox: 1.78µM*; Giardia FBPA inh-2: 1.7%; Rabbit FBPA inh: 8.6%; GAPDH coupling: 5.8%

What do the screens show for `CCNC(=S)NS(=O)(=O)c1ccc(F)cc1`?
Giardia FBPA inh-1: inconclusive; SARS PLP yeast: -4.5%; LmPK inh: 0.0%; RE007 growth inh: inconclusive; Tb PYK inh: -0.5%; Giardia growth: 3.7%[38.3 µM]; Mammal cell tox: 2.5%; Giardia FBPA inh-2: 4.3%; Rabbit FBPA inh: -0.9%; GAPDH coupling: 2.4%

What do the screens show for `COc1ccc(C)cc1Nc1n[n+](-c2ccccc2)c(-c2ccc(NC(C)=O)cc2)s1`?
Giardia FBPA inh-1: 22.4µM*; SARS PLP yeast: 1.6%; LmPK inh: -6.0%; RE007 growth inh: 1.7%; Tb PYK inh: -5.0%; Giardia growth: inconclusive; Mammal cell tox: 1.1%; Giardia FBPA inh-2: 3.7%; Rabbit FBPA inh: -4.7%; GAPDH coupling: 11.5%

How did CCC(C)NC(=O)Cn1c(=O)n(Cc2ccc(C(=O)NCc3ccccc3OC)cc2)c(=O)c2ccccc21 (stereo unspecified) do in these assays?
Tb PYK inh: -7.6%
